# Measured values reported in the supplement of paper PMC10849652.
# About 7,900 targets were measured; listed, in parts, are those with a hit and a random draw of the rest. About 0.6% of all pairs of compound and target were hits. Values without a mark were called inactive.
# Experiments:
# Experiment in all cases: log2 fold change, soluble protein after heating vs DMSO (PISA); higher = thermal stabilisation; K562 cells, 10 uM, 30 min; active = over 0.2 and 3.5 SD of the protein, either way, in both replicates (recomputed)
# [1] = compound: C#Cc1cccc(Nc2ncnc3cc(OCCOC)c(OCCOC)cc23)c1 [erlotinib]
# Summary of the method: (§1)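 For each measurement, 10 μM compound was applied for 30 min to K562 cells at 2×10^6 cells/mL. Aliquots were heated for 3 min across 48°C-58°C, pooled, and extracted in PBS with 0.5% NP-40 at 4°C; the supernatant after 21,000xg for 90 min was soluble protein. This was quantified by TMTpro 16plex LC-MS/MS with channel sums equalised, and thermal stability was reported relative to control samples from duplicates, on a log2 fold-change scale.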
# [2] = compound: C/C(=N\NC(=O)C1=CC(=CC=C1)S(=O)(=O)N2CCOCC2)/C3=C(C=CC(=C3)Cl)O
# Summary of the method: as §1
# [3] = compound: C1=CC(=C(C=C1Cl)C2=NC3=NC=CN=C3C(=N2)NC4=CC=NC=C4)F
# Summary of the method: as §1
# [4] = compound: C1=CC(=CC=C1C2=NC3=C(N2)C=C(C=C3)C(=O)N)OC4=CC=C(C=C4)Cl
# Summary of the method: as §1
# [5] = compound: C1=CC2=C(C=CC(=C2)/C=C\3/C(=O)NC(=NCC4=CC=CS4)S3)N=C1
# Summary of the method: as §1
# [6] = compound: C1=CC2=NC=CN=C2C=C1/C=C/3\C(=O)NC(=O)S3
# Summary of the method: as §1
# [7] = compound: C1=CC=C(C=C1)C2=NC(=C(N2)C3=CC=NC=C3)C4=CC(=C(C=C4)Cl)O
# Summary of the method: as §1
# [8] = compound: C1=CC=C2C(=C1)C3=NNC4=CC=CC(=C43)C2=O
# Summary of the method: as §1
# [9] = compound: C1CCN(C1)C(=O)NC2=CC=CC(=C2)NC3=NC=C(C(=N3)NCCC4=CN=CN4)Br
# Summary of the method: as §1
# [10] = compound: C1CN(CCC1(CC2=CC=C(C=C2)Cl)N)C3=NC=NC4=C3C=CN4
# Summary of the method: as §1
# [11] = compound: C1COCCN1CCN2C3=CC=CC=C3N=C2NC(=O)C4=CC(=CC=C4)[N+](=O)[O-] [IRAK-1-4 Inhibitor I]
# Summary of the method: as §1
# [12] = compound: C=CC(=O)N1CCC[C@@H](n2nc(-c3ccc(Oc4ccccc4)cc3)c3c(N)ncnc32)C1 [ibrutinib]
# Summary of the method: as §1
# [13] = compound: CC(=O)c1cnc2ccc(-c3cc(Cl)c(O)c(Cl)c3)nc2c1N[C@H]1CC[C@H](CN(C)C)CC1
# Summary of the method: as §1
# [14] = compound: CC(C)(C)Cn1c(N)nc2ccc(-c3[nH]c(C(C)(C)C)nc3-c3ccc(F)cc3)nc21 [ralimetinib]
# Summary of the method: as §1
# [15] = compound: CC(C)(O)CC(=O)NCCn1ccc2ncnc(Nc3ccc(Oc4cccc(C(F)(F)F)c4)c(Cl)c3)c21
# Summary of the method: as §1
# [16] = compound: CC(C)C1=C2N=C(C=C(N2N=C1)NCC3=CC=CC=C3)NCCCCCCN
# Summary of the method: as §1
# [17] = compound: CC(C)C[C@@H](C=O)NC(=O)[C@H](CC(C)C)NC(=O)[C@H](CC(C)C)NC(=O)OCc1ccccc1
# Summary of the method: as §1
# [18] = compound: CC(C)N(C[C@H]1O[C@@H](n2cnc3c(N)ncnc32)[C@H](O)[C@@H]1O)[C@H]1C[C@@H](CCc2nc3cc(C(C)(C)C)ccc3[nH]2)C1 [pinometostat]
# Summary of the method: as §1
# [19] = compound: CC1=C(C(CC(=O)N1)C2=CC=C(C=C2)C(F)(F)F)C(=O)NC3=C(C=C4C(=C3)C=NN4)F
# Summary of the method: as §1
# [20] = compound: CC1=C(C2=C(C=C1)C(=O)C3=CC=CC=C3N2CCCN)C
# Summary of the method: as §1
# Chain of UniProt Q08945 (Q08945 whole entry, looked up): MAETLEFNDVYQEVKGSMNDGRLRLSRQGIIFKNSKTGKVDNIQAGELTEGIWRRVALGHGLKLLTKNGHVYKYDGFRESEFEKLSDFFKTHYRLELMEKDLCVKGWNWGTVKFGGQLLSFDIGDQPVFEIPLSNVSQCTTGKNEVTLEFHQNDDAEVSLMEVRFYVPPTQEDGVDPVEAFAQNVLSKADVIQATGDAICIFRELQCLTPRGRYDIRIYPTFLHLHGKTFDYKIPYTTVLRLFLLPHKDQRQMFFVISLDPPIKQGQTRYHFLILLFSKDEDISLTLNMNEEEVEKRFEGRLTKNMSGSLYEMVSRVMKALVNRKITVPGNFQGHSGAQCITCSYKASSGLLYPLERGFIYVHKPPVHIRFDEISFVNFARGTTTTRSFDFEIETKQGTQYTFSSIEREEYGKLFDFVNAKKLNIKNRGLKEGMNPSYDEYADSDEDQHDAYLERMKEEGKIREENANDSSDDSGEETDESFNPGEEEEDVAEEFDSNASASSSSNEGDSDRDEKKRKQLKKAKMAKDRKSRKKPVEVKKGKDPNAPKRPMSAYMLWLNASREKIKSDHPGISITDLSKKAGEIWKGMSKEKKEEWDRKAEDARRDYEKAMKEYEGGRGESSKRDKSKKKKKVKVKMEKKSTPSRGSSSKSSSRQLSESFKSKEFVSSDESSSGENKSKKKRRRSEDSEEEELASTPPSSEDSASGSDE
# Chain of UniProt Q66K14 (Q66K14 whole entry, looked up): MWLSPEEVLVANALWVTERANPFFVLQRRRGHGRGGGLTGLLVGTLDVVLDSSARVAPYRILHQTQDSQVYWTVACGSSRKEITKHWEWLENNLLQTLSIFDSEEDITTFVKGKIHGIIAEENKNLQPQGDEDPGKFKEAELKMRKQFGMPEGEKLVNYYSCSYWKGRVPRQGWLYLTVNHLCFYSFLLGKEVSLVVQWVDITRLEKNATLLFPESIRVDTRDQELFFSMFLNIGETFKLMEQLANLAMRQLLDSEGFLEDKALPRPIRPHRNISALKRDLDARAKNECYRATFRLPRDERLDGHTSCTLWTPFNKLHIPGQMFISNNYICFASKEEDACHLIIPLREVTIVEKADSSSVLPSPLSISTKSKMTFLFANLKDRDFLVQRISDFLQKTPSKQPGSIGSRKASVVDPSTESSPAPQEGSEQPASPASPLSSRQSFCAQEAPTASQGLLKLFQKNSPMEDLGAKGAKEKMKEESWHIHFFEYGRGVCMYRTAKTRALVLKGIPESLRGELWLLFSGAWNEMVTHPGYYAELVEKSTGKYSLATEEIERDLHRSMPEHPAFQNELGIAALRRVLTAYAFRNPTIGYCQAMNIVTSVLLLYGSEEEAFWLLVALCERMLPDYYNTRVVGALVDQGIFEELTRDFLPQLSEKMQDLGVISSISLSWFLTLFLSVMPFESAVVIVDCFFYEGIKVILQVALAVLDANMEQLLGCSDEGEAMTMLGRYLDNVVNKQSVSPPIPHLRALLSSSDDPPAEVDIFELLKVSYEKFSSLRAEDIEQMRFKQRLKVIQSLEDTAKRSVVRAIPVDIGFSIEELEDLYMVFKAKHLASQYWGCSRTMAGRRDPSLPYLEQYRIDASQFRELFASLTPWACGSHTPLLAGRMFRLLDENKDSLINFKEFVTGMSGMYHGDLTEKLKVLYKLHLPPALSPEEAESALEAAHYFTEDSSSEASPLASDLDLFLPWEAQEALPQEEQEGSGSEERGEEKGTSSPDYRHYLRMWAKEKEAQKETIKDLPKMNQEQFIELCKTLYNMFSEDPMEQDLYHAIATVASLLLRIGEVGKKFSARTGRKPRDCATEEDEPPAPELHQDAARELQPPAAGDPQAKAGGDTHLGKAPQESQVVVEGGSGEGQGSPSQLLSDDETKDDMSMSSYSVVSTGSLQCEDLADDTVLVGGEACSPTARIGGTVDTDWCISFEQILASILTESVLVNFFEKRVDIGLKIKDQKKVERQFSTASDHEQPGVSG
# Chain of UniProt O60271 (O60271 whole entry, looked up): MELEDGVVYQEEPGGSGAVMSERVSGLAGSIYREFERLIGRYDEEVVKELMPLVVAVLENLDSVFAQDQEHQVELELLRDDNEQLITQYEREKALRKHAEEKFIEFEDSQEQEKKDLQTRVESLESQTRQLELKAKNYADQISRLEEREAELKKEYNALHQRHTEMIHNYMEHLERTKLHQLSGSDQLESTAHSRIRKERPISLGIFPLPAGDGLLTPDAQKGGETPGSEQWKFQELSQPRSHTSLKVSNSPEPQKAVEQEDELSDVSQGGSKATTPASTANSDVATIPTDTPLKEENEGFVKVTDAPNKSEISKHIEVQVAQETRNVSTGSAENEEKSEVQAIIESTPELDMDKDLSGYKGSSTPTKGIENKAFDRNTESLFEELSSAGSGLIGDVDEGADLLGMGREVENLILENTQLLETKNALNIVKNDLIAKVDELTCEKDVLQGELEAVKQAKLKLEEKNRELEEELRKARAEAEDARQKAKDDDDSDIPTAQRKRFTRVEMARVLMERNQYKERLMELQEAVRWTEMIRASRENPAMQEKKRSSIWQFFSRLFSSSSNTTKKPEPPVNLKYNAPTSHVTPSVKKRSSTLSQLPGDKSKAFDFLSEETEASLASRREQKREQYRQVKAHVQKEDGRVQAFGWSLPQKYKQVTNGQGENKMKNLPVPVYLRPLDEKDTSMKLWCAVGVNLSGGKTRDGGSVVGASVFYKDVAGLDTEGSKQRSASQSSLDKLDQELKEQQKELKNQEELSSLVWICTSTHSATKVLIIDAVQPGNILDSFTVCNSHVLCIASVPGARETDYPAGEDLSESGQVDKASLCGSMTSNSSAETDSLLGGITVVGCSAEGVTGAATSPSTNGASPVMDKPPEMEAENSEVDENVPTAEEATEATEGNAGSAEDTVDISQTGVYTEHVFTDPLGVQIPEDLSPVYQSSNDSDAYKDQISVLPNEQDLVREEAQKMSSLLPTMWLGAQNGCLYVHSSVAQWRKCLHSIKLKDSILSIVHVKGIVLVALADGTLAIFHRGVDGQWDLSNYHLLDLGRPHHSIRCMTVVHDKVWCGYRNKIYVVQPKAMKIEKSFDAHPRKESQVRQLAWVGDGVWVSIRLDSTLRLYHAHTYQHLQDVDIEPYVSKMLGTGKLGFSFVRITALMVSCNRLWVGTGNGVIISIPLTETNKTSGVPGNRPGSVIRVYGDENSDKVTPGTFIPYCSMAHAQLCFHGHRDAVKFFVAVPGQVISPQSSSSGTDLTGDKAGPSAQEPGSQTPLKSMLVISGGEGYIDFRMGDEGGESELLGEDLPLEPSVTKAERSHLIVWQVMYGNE
# Chain of UniProt Q13428 (Q13428 whole entry, looked up): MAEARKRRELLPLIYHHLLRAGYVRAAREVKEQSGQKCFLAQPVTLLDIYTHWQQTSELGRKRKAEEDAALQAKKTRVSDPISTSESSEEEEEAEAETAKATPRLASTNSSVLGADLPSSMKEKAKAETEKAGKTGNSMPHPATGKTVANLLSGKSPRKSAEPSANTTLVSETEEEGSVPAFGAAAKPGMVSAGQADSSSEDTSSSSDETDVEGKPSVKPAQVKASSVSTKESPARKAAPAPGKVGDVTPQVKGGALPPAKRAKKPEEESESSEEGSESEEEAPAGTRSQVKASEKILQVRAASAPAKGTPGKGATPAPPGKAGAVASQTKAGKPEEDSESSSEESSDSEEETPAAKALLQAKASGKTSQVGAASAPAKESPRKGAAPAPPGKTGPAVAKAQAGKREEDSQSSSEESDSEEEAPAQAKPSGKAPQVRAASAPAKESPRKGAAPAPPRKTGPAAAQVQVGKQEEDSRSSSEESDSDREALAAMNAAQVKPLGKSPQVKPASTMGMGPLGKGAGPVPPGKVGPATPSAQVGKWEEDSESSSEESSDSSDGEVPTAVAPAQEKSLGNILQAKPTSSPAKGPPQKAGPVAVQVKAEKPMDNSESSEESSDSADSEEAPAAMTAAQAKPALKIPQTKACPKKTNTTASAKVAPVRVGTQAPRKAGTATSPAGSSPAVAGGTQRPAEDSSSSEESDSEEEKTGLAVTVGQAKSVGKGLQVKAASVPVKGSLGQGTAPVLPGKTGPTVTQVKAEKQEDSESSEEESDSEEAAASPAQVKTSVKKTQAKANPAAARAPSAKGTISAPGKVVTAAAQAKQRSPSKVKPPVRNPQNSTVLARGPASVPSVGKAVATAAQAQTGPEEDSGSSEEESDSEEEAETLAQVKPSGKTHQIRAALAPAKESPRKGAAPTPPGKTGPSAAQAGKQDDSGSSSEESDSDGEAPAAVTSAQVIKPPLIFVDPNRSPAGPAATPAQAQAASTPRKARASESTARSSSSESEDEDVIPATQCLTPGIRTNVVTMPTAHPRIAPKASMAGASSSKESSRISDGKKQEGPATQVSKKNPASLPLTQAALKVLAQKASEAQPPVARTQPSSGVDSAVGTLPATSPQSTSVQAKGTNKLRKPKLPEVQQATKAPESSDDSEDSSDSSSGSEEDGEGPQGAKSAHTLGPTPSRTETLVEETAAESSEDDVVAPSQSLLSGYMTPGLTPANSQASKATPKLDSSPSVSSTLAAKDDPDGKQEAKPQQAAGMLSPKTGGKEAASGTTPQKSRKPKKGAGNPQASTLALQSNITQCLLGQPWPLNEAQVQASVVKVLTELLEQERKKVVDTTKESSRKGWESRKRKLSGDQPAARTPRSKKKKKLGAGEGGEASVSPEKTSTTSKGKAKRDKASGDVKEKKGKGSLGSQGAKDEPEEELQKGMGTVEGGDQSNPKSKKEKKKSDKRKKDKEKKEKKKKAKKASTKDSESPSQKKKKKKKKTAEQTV
# Chain of UniProt Q9NZ01 (Q9NZ01 whole entry, looked up): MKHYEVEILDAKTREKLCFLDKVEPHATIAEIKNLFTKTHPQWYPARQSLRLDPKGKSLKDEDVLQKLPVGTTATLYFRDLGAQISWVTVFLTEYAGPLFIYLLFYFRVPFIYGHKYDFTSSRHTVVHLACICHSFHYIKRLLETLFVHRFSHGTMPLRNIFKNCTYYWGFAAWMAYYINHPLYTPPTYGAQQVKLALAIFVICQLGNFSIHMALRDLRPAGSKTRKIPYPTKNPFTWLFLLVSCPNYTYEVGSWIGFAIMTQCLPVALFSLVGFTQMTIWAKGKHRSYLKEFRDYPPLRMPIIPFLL
Target,log2 fold change [1],log2 fold change [2],log2 fold change [3],log2 fold change [4],log2 fold change [5],log2 fold change [6],log2 fold change [7],log2 fold change [8],log2 fold change [9],log2 fold change [10],log2 fold change [11],log2 fold change [12],log2 fold change [13],log2 fold change [14],log2 fold change [15],log2 fold change [16],log2 fold change [17],log2 fold change [18],log2 fold change [19],log2 fold change [20]
SPIRE1 (UniProt Q08AE8),0.16,-0.264,-0.466 (active),-0.119,0.11,-0.034,0.048,-0.063,0.01,0.145,-0.065,0.032,0,0.008,0.073,0.181,0.09,-0.006,-0.036,0.029
SLC25A42 (UniProt Q86VD7),0.08,0.01,0.089,0.01,-0.032,-0.026,0.079,-0.137,-0.086,0.066,0.034,0.045,-0.002,0.041,0.015,0.014,-0.037,-0.027,-0.045,0.077
TIPRL (UniProt O75663),0.055,0.097,0.031,0.009,0.049,0.036,-0.002,0.03,0.021,-0.041,-0.011,-0.005,-0.067,-0.007,-0.065,-0.173,0.048,-0.015,0.069,0.017
TCOF1 isoform 4 (UniProt Q13428),0.035,-0.005,-0.005,-0.008,-0.002,0.014,-0.024,-0.001,-0.043,-0.107,-0.009,-0.034,-0.13,0.028,0.023,-0.042,-0.083,0.024,0.015,-0.664 (active)
SMAD9 (UniProt O15198),-0.001,0.086,0.101,-0.055,0,-0.012,-0.111,-0.098,0.113,-0.076,-0.033,0.007,-0.092,-0.087,-0.022,0.005,0.06,0.024,0.039,0.017
STXBP2 isoform 3 (UniProt Q15833),0.088,0.139,-0.109,-0.049,0.096,-0.004,0.05,0.026,-0.058,-0.166,-0.11,-0.057,-0.021,0.172,-0.065,-0.364 (active),0.147,0.189,0.023,0.025
SLC38A7 (UniProt Q9NVC3),0.009,-0.003,0.071,0.058,0.024,0.088,0.441 (active),0.006,0.011,0.097,0.035,0.073,0.092,0.205,-0.085,-0.751 (active),-0.024,0.033,-0.009,0.007
TBC1D9B (UniProt Q66K14),0.07,0.001,-0.087,0.072,0.151,-0.092,-0.011,0.021,-0.055,-0.058,0.038,0.079,-0.075,0.071,0.103,-0.133,0.032,0.051,0.02,-0.042
SLC25A4 (UniProt P12235),0.007,-0.016,0.035,-0.009,-0.004,0.042,0.045,-0.076,-0.019,0.021,0.032,0.068,0.016,-0.007,0.009,0.089,0.004,-0.02,-0.031,-0.013
STXBP5 (UniProt Q5T5C0),0.028,0.039,0.097,0.018,0.094,0.026,0.036,-0.015,-0.014,0.011,-0.025,-0.037,-0.073,0.029,-0.038,-0.107,-0.049,0.025,0.018,0.048
SPECC1 (UniProt Q5M775),0.044,-0.002,0.022,0,0.056,0.02,-0.208,-0.023,0.026,0.012,0.01,-0.068,-0.035,-0.107,0.025,0.08,0.003,-0.25,0.048,-0.01
SUCLG1 (UniProt P53597),0.033,0.027,0.052,-0.004,0.012,-0.017,0.061,-0.017,0.021,0.034,0.048,0.01,-0.018,-0.039,-0.07,-0.058,-0.01,-0.04,-0.017,0.053
TECR (UniProt Q9NZ01),-0.02,0.042,0.036,-0.059,0.018,0.024,0.067,-0.059,0.072,0.045,0.04,-0.059,0,-0.061,-0.107,-0.458 (active),0.009,0.024,0.012,0.036
SPAG9 (UniProt O60271),0.018,-0.025,0.034,-0.016,0.028,0.039,-0.016,-0.012,0.015,-0.009,-0.003,-0.003,0.022,0,-0.045,-0.219 (active),0.016,0.028,0.011,-0.004
SSRP1 (UniProt Q08945),-0.018,0.143,0.005,0.014,0.029,0.022,-0.016,-0.029,-0.052,0.009,-0.044,-0.037,-0.138,-0.022,-0.008,-0.119,0,-0.036,-0.02,-0.554 (active)
SNRNP27 (UniProt Q8WVK2),0.026,-0.021,0.052,0.015,0.015,0.045,-0.165,-0.027,0.061,0.035,0.033,0.002,-0.03,-0.118,0.018,0.035,0.054,-0.04,0.082,-0.043
